# Test results taken from PubChem BioAssay (NCI).
# Compounds without any hit were thinned out: in the full panel of roughly 79,000, 15% have a hit. Values without a mark were called inactive. The source made the active and inactive calls. No stated cut-off is given here; in the data, active means growth inhibition above about 70%; inactive means the rest.
# Columns and labels:
# [1] = NCI Yeast Anticancer Drug Screen. Data for the rad52 strain (AID 147);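 further: 0% = growth of vehicle-treated control cultures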; settings: S. cerevisiae rad52 mutant growth inhibition, active compounds read high
# In short: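 DNA repair-defective yeast; compound exposure; growth scored against vehicle controls.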
# [2] = NCI Yeast Anticancer Drug Screen. Data for the wt1 strain (AID 149);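 further: 0% = growth of vehicle-treated wt1 cultures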; settings: S. cerevisiae wt1 strain (SPY 50644) growth inhibition, active compounds read high
# In short: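 Growth inhibition read against vehicle controls after compound exposure of the wt1 yeast strain.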
# [3] = NCI Yeast Anticancer Drug Screen. Data for the rad50EPP+ strain (AID 151);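 further: 0% = growth of vehicle-treated control cultures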; settings: S. cerevisiae rad50 mutant strain, active compounds read high
# In short: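 rad50EPP+ yeast treated with test compounds. Readout: growth vs vehicle control.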
# [4] = NCI Yeast Anticancer Drug Screen. Data for the mgt1 strain (AID 153); settings: S. cerevisiae mgt1 mutant growth inhibition, active compounds read high
# In short: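 Growth inhibition relative to vehicle controls was scored for the mgt1 yeast strain after compound exposure.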
# [5] = NCI Yeast Anticancer Drug Screen. Data for the rad50 strain (AID 155);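 further: 0% = growth of vehicle-only cultures of the same strain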; settings: S. cerevisiae rad50 strain growth inhibition, active compounds read high
# In short: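 Readout: growth inhibition relative to vehicle-treated cultures. Compound exposure was carried out in a genetically defined yeast strain deficient in DNA damage repair.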
# [6] = NCI Yeast Anticancer Drug Screen. Data for the mec2-1 strain (AID 157); settings: S. cerevisiae mec2-1 strain, active compounds read high
# In short: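 Growth inhibition is read against vehicle-treated controls after compound exposure of the mec2-1 yeast strain, which is defective in DNA damage repair or cell cycle control.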
# [7] = NCI Yeast Anticancer Drug Screen. Data for the rad14 strain (AID 159);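 further: 0% = growth of vehicle-treated control cultures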; settings: S. cerevisiae rad14 strain growth inhibition, active compounds read high
# In short: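 Growth inhibition vs vehicle controls; genetically altered yeast strain (DNA damage repair defect) treated with test compounds.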
# [8] = NCI Yeast Anticancer Drug Screen. Data for the sgs1 mgt1 strain (AID 161);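 further: 0% = growth of cultures given vehicle only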; settings: S. cerevisiae sgs1 mgt1 strain, active compounds read high
# In short: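 Yeast cells carrying a defined DNA-repair defect were exposed to test compounds. Growth inhibition was measured relative to vehicle-treated controls.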
# [9] = NCI Yeast Anticancer Drug Screen. Data for the CLN2oe strain (AID 163);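 further: 0% = growth of vehicle-only control cultures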; settings: S. cerevisiae CLN2oe strain, active compounds read high
# In short: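 Compound-treated yeast; growth vs vehicle ctrl = % inhibition. Genetically altered strain (cell-cycle control).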
# [10] = NCI Yeast Anticancer Drug Screen. Data for the cln2 rad14 strain (AID 165);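 further: 0% = growth equal to vehicle treated cultures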; settings: S. cerevisiae cln2 rad14 strain, active compounds read high
# In short: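 Growth inhibition, relative to vehicle-treated controls, is the read-out. The test organism is a yeast strain with defined genetic alterations, cln2 rad14.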
# [11] = NCI Yeast Anticancer Drug Screen. Data for the bub3 strain (AID 167); settings: S. cerevisiae bub3 mutant strain, active compounds read high
# In short: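 Readout: yeast growth inhibition, expressed relative to vehicle-only wells. The test organism is a mutant strain from a panel with lesions in DNA repair or checkpoint genes.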
# [12] = NCI Yeast Anticancer Drug Screen. Data for the wt2 strain (AID 169);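 further: 0% = growth of vehicle-treated yeast cultures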; settings: S. cerevisiae wt2 strain growth inhibition, active compounds read high
# In short: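 Compound exposure of yeast; growth compared with vehicle controls; inhibition reported.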
# [13] = NCI Yeast Anticancer Drug Screen. Data for the mlh1 strain (AID 171);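 further: 0% = growth of vehicle-treated control cultures of the same strain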; settings: S. cerevisiae mlh1 strain growth inhibition, active compounds read high
# In short: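 Compounds are applied to a genetically altered yeast strain, and its growth is compared with that of vehicle-treated cultures to give percent inhibition.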
# [14] = NCI Yeast Anticancer Drug Screen. Data for the sgs1 strain (AID 173);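 further: 0% = growth of vehicle-only control cultures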; settings: S. cerevisiae sgs1 mutant, active compounds read high
# In short: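 Compounds applied to genetically altered yeast; growth compared with vehicle-treated cultures to give % inhibition.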
# [15] = NCI Yeast Anticancer Drug Screen. Data for the mlh1 rad18 strain (AID 175); settings: S. cerevisiae mlh1 rad18 strain growth inhibition, active compounds read high
# In short: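 Cells of a genetically altered yeast strain, deficient in DNA damage repair, were treated with compound. Their growth was then compared with that of vehicle-treated cultures to give inhibition.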
# [16] = NCI Yeast Anticancer Drug Screen. Data for the rad18 strain (AID 177); settings: S. cerevisiae rad18 mutant growth inhibition, active compounds read high
# In short: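 Compounds are applied to a repair-deficient yeast strain, and growth is compared with that of vehicle-treated cultures to give percent inhibition.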
# [17] = at 5.0 µM (retest, dose inferred, filed as 0.5)
# [18] = at 50.0 µM (retest, dose inferred, filed as 5.0)
smiles,measurement,setting,value
CCOC(=O)C(Br)C(Br)c1ccccc1Cl (stereo unspecified),growth inhibition,[1]; at 1.2 µM,6%
same,growth inhibition,[1]; at 3.7 µM,23%
same,growth inhibition,[1]; at 11.0 µM,83% (active)
same,growth inhibition,[1]; at 33.0 µM,99% (active)
same,growth inhibition,[1]; at 100.0 µM,99% (active)
same,growth inhibition,[2]; at 1.2 µM,-4%
same,growth inhibition,[2]; at 3.7 µM,7%
same,growth inhibition,[2]; at 11.0 µM,46%
same,growth inhibition,[2]; at 33.0 µM,99% (active)
same,growth inhibition,[2]; at 100.0 µM,99% (active)
same,growth inhibition,[3]; at 1.2 µM,24%
same,growth inhibition,[3]; at 3.7 µM,62%
same,growth inhibition,[3]; at 11.0 µM,96% (active)
same,growth inhibition,[3]; at 33.0 µM,99% (active)
same,growth inhibition,[3]; at 100.0 µM,99% (active)
same,growth inhibition,[4]; at 1.2 µM,0%
same,growth inhibition,[4]; at 3.7 µM,14%
same,growth inhibition,[4]; at 11.0 µM,61%
same,growth inhibition,[4]; at 33.0 µM,99% (active)
same,growth inhibition,[4]; at 100.0 µM,99% (active)
same,growth inhibition,[5]; at 1.2 µM,5%
same,growth inhibition,[5]; at 3.7 µM,17%
same,growth inhibition,[5]; [17],23%
same,growth inhibition,[5]; at 11.0 µM,68%
same,growth inhibition,[5]; at 33.0 µM,99% (active)
same,growth inhibition,[5]; [18],99% (active)
same,growth inhibition,[5]; at 50.0 µM,99.7% (active)
same,growth inhibition,[5]; at 100.0 µM,99% (active)
same,growth inhibition,[6]; at 1.2 µM,0%
same,growth inhibition,[6]; at 3.7 µM,12%
same,growth inhibition,[6]; [17],30%
same,growth inhibition,[6]; at 11.0 µM,47%
same,growth inhibition,[6]; at 33.0 µM,99% (active)
same,growth inhibition,[6]; [18],100% (active)
same,growth inhibition,[6]; at 50.0 µM,99.8% (active)
same,growth inhibition,[6]; at 100.0 µM,99% (active)
same,growth inhibition,[7]; at 1.2 µM,0%
same,growth inhibition,[7]; at 3.7 µM,10%
same,growth inhibition,[7]; at 11.0 µM,47%
same,growth inhibition,[7]; at 33.0 µM,98% (active)
same,growth inhibition,[7]; at 100.0 µM,99% (active)
same,growth inhibition,[8]; [17],46%
same,growth inhibition,[8]; [18],99% (active)
same,growth inhibition,[8]; at 50.0 µM,99.8% (active)
same,growth inhibition,[9]; at 1.2 µM,-2%
same,growth inhibition,[9]; at 3.7 µM,3%
same,growth inhibition,[9]; at 11.0 µM,47%
same,growth inhibition,[9]; at 33.0 µM,99% (active)
same,growth inhibition,[9]; at 100.0 µM,99% (active)
same,growth inhibition,[10]; [17],13%
same,growth inhibition,[10]; [18],99% (active)
same,growth inhibition,[10]; at 50.0 µM,99.4% (active)
same,growth inhibition,[11]; at 1.2 µM,-1%
same,growth inhibition,[11]; at 3.7 µM,7%
same,growth inhibition,[11]; [17],22%
same,growth inhibition,[11]; at 11.0 µM,47%
same,growth inhibition,[11]; at 33.0 µM,98% (active)
same,growth inhibition,[11]; [18],99% (active)
same,growth inhibition,[11]; at 50.0 µM,99.8% (active)
same,growth inhibition,[11]; at 100.0 µM,99% (active)
same,growth inhibition,[12]; at 1.2 µM,-2%
same,growth inhibition,[12]; at 3.7 µM,22%
same,growth inhibition,[12]; at 11.0 µM,93% (active)
same,growth inhibition,[12]; at 33.0 µM,99% (active)
same,growth inhibition,[12]; at 100.0 µM,99% (active)
same,growth inhibition,[13]; at 1.2 µM,9%
same,growth inhibition,[13]; at 3.7 µM,23%
same,growth inhibition,[13]; at 11.0 µM,92% (active)
same,growth inhibition,[13]; at 33.0 µM,99% (active)
same,growth inhibition,[13]; at 100.0 µM,99% (active)
same,growth inhibition,[14]; at 1.2 µM,10%
same,growth inhibition,[14]; at 3.7 µM,34%
same,growth inhibition,[14]; at 11.0 µM,94% (active)
same,growth inhibition,[14]; at 33.0 µM,99% (active)
same,growth inhibition,[14]; at 100.0 µM,99% (active)
same,growth inhibition,[15]; [17],39%
same,growth inhibition,[15]; [18],99% (active)
same,growth inhibition,[15]; at 50.0 µM,99.5% (active)
same,growth inhibition,[16]; at 1.2 µM,10%
same,growth inhibition,[16]; at 3.7 µM,29%
same,growth inhibition,[16]; at 11.0 µM,89% (active)
same,growth inhibition,[16]; at 33.0 µM,99% (active)
same,growth inhibition,[16]; at 100.0 µM,99% (active)
CCCCCCC(O)CNCc1ccnc2ccc(OC)cc12 (stereo unspecified),growth inhibition,[1]; at 1.2 µM,5%
same,growth inhibition,[1]; at 3.7 µM,12%
same,growth inhibition,[1]; at 11.0 µM,22%
same,growth inhibition,[1]; at 33.0 µM,35%
same,growth inhibition,[1]; at 100.0 µM,52%
same,growth inhibition,[2]; at 1.2 µM,2%
same,growth inhibition,[2]; at 3.7 µM,9%
same,growth inhibition,[2]; at 11.0 µM,4%
same,growth inhibition,[2]; at 33.0 µM,8%
same,growth inhibition,[2]; at 100.0 µM,18%
same,growth inhibition,[3]; at 1.2 µM,1%
same,growth inhibition,[3]; at 3.7 µM,2%
same,growth inhibition,[3]; at 11.0 µM,4%
same,growth inhibition,[3]; at 33.0 µM,0%
same,growth inhibition,[3]; at 100.0 µM,2%
same,growth inhibition,[4]; at 1.2 µM,1%
same,growth inhibition,[4]; at 3.7 µM,4%
same,growth inhibition,[4]; at 11.0 µM,17%
same,growth inhibition,[4]; at 33.0 µM,38%
same,growth inhibition,[4]; at 100.0 µM,51%
same,growth inhibition,[5]; at 1.2 µM,5%
same,growth inhibition,[5]; at 3.7 µM,13%
same,growth inhibition,[5]; [17],8%
same,growth inhibition,[5]; at 11.0 µM,11%
same,growth inhibition,[5]; at 33.0 µM,31%
same,growth inhibition,[5]; [18],51%
same,growth inhibition,[5]; at 50.0 µM,76.8% (active)
same,growth inhibition,[5]; at 100.0 µM,54%
same,growth inhibition,[6]; at 1.2 µM,4%
same,growth inhibition,[6]; at 3.7 µM,13%
same,growth inhibition,[6]; [17],7%
same,growth inhibition,[6]; at 11.0 µM,15%
same,growth inhibition,[6]; at 33.0 µM,29%
same,growth inhibition,[6]; [18],43%
same,growth inhibition,[6]; at 50.0 µM,53.4%
same,growth inhibition,[6]; at 100.0 µM,46%
same,growth inhibition,[7]; at 1.2 µM,13%
same,growth inhibition,[7]; at 3.7 µM,32%
same,growth inhibition,[7]; at 11.0 µM,33%
same,growth inhibition,[7]; at 33.0 µM,33%
same,growth inhibition,[7]; at 100.0 µM,49%
same,growth inhibition,[8]; [17],23%
same,growth inhibition,[8]; [18],61%
same,growth inhibition,[8]; at 50.0 µM,83.5% (active)
same,growth inhibition,[9]; at 1.2 µM,9%
same,growth inhibition,[9]; at 3.7 µM,12%
same,growth inhibition,[9]; at 11.0 µM,39%
same,growth inhibition,[9]; at 33.0 µM,49%
same,growth inhibition,[9]; at 100.0 µM,56%
same,growth inhibition,[10]; [17],14%
same,growth inhibition,[10]; [18],43%
same,growth inhibition,[10]; at 50.0 µM,72.2% (active)
same,growth inhibition,[11]; at 1.2 µM,1%
same,growth inhibition,[11]; at 3.7 µM,8%
same,growth inhibition,[11]; [17],20%
same,growth inhibition,[11]; at 11.0 µM,24%
same,growth inhibition,[11]; at 33.0 µM,44%
same,growth inhibition,[11]; [18],63%
same,growth inhibition,[11]; at 50.0 µM,83.7% (active)
same,growth inhibition,[11]; at 100.0 µM,63%
same,growth inhibition,[12]; at 1.2 µM,4%
same,growth inhibition,[12]; at 3.7 µM,8%
same,growth inhibition,[12]; at 11.0 µM,9%
same,growth inhibition,[12]; at 33.0 µM,14%
same,growth inhibition,[12]; at 100.0 µM,28%
same,growth inhibition,[13]; at 1.2 µM,5%
same,growth inhibition,[13]; at 3.7 µM,9%
same,growth inhibition,[13]; at 11.0 µM,15%
same,growth inhibition,[13]; at 33.0 µM,18%
same,growth inhibition,[13]; at 100.0 µM,35%
same,growth inhibition,[14]; at 1.2 µM,6%
same,growth inhibition,[14]; at 3.7 µM,12%
same,growth inhibition,[14]; at 11.0 µM,18%
same,growth inhibition,[14]; at 33.0 µM,29%
same,growth inhibition,[14]; at 100.0 µM,56%
same,growth inhibition,[15]; [17],21%
same,growth inhibition,[15]; [18],61%
same,growth inhibition,[15]; at 50.0 µM,52.2%
same,growth inhibition,[16]; at 1.2 µM,7%
same,growth inhibition,[16]; at 3.7 µM,12%
same,growth inhibition,[16]; at 11.0 µM,8%
same,growth inhibition,[16]; at 33.0 µM,19%
same,growth inhibition,[16]; at 100.0 µM,30%
